The source made the active and inactive calls.
Key:
[1] = molecular target: Albumin (Bos taurus) (UniProt P02769); experiment: compounds binding labelled BSA control protein – biochemical, small-molecule microarray, Alexa647 label, 635/667 nm fluorescence, artefact control for SMM control protein annotation, profiling panel (AID 1118); settings: BSA-A647 binding, fluorescence 635 nm, higher = more signal;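 further: score merges 667 nm emission intensity and signal-to-noise per printed compound spot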
Chain of Albumin (Bos taurus) (P02769 whole entry, looked up): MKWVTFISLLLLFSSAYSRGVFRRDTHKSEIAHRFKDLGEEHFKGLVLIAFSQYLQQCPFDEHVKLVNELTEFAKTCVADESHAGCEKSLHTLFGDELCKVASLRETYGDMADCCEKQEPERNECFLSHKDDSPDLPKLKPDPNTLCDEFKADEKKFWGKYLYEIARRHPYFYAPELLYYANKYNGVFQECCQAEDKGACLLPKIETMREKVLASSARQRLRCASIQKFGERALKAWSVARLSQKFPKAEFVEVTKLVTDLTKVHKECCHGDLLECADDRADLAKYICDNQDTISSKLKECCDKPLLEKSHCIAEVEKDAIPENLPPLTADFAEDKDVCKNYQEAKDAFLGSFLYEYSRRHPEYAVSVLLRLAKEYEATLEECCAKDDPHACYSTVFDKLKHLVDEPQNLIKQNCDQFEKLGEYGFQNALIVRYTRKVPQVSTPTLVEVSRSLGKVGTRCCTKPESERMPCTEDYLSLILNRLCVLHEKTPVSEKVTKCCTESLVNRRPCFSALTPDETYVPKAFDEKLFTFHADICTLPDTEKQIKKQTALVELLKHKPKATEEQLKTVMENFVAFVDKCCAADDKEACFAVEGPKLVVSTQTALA

[2] = probe aXIP binding to arrayed compounds – biochemical, NeuroSMM set, 635/667 nm fluorescence, primary screen (AID 1119); settings: small-molecule microarray, higher = more signal, called active from +8 up or from −8 down;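 further: probe is the protein aXip251-270 applied at 1 µg/mL to compound-printed slides; binding of probe to printed compounds measured as 667 nm fluorescence plus signal to noise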
[3] = probe aNOTCH3 binding on compound microarray – biochemical, small-molecule microarray, 635/667 nm fluorescence, primary screen (AID 1120); settings: higher = more signal;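 further: probe is a biotin-tagged antibody raised against NOTCH3 rather than NOTCH3 protein; score merges spot fluorescence near 667 nm with spot signal to noise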
[4] = probe aNOTCH2 binding on compound microarray – biochemical, small-molecule microarray, 635/667 nm fluorescence, primary screen (AID 1121); settings: higher = more signal;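 further: score merges feature fluorescence read at 667 nm with its signal to noise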
[5] = molecular target: Carbonic anhydrase 2 (Homo sapiens) (UniProt P00918); experiment: compounds binding carbonic anhydrase 2 – biochemical, small-molecule microarray, Alexa647-labelled CAII, profiling panel (AID 1122); settings: CAII-A647 binding fluorescence, higher = more signal
[6] = COS7 lysate on small-molecule microarray, probe aHis, 635 nm (AID 1123); settings: COS7 cell lysate, fluorescence, higher = more signal;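 further: z-score combines 667nm fluorescence intensity with signal-to-noise per printed compound spot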
[7] = probe aLAP1 signal on lysate-treated microarray – cell lysate, small-molecule microarray, COS7 lysate, primary screen (AID 1124); settings: probe aLAP1, fluorescence, higher = more signal;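 further: lysate comes from COS7 cells expressing LAP1 and is applied at 0.3 µg/mL; score merges spot fluorescence near 667 nm with signal-to-noise over triplicate slides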
[8] = system: Sam68 (KHDRBS1); experiment: compounds binding KHDRBS1 protein – biochemical, small-molecule microarray, 635 nm fluorescence, primary screen (AID 1125); settings: higher = more signal;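 further: score merges 667 nm channel intensity with signal to noise over triplicate slides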
[9] = system: Chordin-like protein 2 (CHRDL2); experiment: compounds binding chordin-like 2 – biochemical, small-molecule microarray, 635 nm fluorescence, primary screen (AID 1126); settings: fluorescence 635 nm, higher = more signal;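 further: printed compound slides probed with Chrdl2 protein at 4 µg/mL for 1 h at 4 C; score merges 667 nm emission intensity with signal to noise over three replicate slides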
[10] = molecular target: Concanavalin-A (Canavalia ensiformis) (UniProt P02866); experiment: compounds binding concanavalin A lectin – biochemical, small-molecule microarray, Alexa647 label, 635 nm, artefact control for SMM control protein annotation, primary screen (AID 1127); settings: ConA-A647 binding fluorescence, higher = more signal;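 further: z combines 667 nm emission intensity with signal-to-noise across three replicate slides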
Chain of Concanavalin-A (Canavalia ensiformis) (P02866 whole entry, looked up): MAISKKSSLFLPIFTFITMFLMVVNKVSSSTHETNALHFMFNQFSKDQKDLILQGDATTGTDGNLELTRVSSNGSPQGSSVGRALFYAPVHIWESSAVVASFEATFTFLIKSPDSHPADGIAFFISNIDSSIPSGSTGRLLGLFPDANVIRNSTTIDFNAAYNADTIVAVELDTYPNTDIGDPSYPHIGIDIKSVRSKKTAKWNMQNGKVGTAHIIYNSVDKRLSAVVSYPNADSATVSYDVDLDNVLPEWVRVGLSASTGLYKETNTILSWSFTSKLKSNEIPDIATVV

[11] = compounds binding Alexa647 anti-His antibody – biochemical, small-molecule microarray, 635 nm fluorescence, artefact control for SMM control protein annotation, primary screen (AID 1128); settings: higher = more signal;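 further: score merges feature fluorescence with signal-to-noise for each printed compound spot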
[12] = system: Human papillomavirus type 1a E7 protein (residues 1-88); experiment: HPV1a E7 small-molecule binders, primary screen, biochemical, small-molecule microarray, residues 1-88, 635 nm (AID 1129); settings: small-molecule microarray binding, fluorescence 635 nm; higher = more signal
[13] = molecular target: Focal adhesion kinase 1 (Homo sapiens) (UniProt Q05397); experiment: PTK2 protein binding on printed compound slides – biochemical, small-molecule microarray, 635/667 nm fluorescence, BSA, DTT, primary screen (AID 1130); settings: 635 nm fluorescence, higher = more signal;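 further: composite of spot emission at 667 nm and signal to noise over triplicate slides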
Chain of Focal adhesion kinase 1 (Homo sapiens) (Q05397 whole entry, looked up): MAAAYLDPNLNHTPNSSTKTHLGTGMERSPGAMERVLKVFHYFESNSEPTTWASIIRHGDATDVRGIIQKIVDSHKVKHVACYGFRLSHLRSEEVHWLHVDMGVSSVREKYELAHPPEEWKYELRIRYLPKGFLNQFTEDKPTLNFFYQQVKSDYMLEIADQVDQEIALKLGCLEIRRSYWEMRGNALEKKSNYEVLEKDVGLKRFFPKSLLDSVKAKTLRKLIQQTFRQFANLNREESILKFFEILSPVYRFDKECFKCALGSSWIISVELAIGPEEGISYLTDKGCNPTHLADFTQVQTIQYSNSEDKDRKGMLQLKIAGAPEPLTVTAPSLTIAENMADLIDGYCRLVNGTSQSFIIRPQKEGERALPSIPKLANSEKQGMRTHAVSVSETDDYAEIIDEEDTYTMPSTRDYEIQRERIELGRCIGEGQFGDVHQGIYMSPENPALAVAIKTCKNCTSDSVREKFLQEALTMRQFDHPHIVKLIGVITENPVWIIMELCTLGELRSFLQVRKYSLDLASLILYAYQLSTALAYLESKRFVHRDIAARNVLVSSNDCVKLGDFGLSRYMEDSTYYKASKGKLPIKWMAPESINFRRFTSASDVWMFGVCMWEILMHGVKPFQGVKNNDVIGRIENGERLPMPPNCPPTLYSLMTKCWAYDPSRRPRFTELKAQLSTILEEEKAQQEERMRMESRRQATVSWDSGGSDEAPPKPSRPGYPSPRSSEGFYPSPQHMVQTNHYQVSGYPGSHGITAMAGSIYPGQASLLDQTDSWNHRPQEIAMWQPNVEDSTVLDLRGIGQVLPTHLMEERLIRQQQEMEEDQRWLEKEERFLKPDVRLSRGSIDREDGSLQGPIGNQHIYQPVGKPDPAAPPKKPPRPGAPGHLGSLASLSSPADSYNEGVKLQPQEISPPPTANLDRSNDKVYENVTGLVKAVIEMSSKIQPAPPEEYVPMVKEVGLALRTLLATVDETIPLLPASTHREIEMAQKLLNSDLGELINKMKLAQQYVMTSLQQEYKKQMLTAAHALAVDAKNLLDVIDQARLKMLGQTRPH

[14] = system: Fibrinogen (Alexa647-labelled); experiment: Alexa647-fibrinogen binding to printed small molecules – biochemical, small-molecule microarray, 635/667 nm fluorescence, artefact control for SMM control-protein annotation, profiling panel (AID 1131); settings: fibrinogen-A647 binding fluorescence, higher = more signal;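 further: z-score merges 667 nm fluorescence with per-spot signal-to-noise over triplicate slides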
[15] = molecular target: Follistatin (Homo sapiens) (UniProt P19883); experiment: FST protein binding to printed compounds – biochemical, small-molecule microarray, 635/667 nm fluorescence, primary screen (AID 1132); settings: 635 nm fluorescence, higher = more signal
Chain of Follistatin (Homo sapiens) (P19883 whole entry, looked up): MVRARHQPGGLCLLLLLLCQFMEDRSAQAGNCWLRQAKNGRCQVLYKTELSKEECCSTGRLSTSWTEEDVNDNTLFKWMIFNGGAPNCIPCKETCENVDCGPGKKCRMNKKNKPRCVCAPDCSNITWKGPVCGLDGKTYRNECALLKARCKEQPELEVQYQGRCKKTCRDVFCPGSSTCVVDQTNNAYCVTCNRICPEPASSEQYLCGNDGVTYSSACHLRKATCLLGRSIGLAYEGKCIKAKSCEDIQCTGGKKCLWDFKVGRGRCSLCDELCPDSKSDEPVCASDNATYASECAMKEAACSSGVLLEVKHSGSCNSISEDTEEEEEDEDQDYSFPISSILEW

[16] = molecular target: Fibroblast growth factor 2 (Homo sapiens) (UniProt P09038); experiment: basic fibroblast growth factor binding to printed compounds – biochemical, small-molecule microarray, 635/667 nm fluorescence, primary screen (AID 1133); settings: FGF2, fluorescence 635/667, higher = more signal
Chain of Fibroblast growth factor 2 (Homo sapiens) (P09038 whole entry, looked up): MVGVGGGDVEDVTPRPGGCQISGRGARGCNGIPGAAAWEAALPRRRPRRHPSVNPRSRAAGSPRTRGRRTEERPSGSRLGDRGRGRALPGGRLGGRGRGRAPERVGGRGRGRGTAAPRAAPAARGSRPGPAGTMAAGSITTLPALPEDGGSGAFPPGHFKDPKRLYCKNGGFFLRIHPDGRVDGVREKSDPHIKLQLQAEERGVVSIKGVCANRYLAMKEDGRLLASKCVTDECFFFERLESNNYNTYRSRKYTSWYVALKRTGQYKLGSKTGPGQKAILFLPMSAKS

[17] = JC-1 mitochondrial potential readout, lung cancer cells – cell-based, A549, JC-1 fluorescence, basal, 24 h, 100 nL, profiling panel (AID 1138); settings: higher = more signal;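 further: A549 lung adenocarcinoma cells under basal conditions with no added stimulus; test concentration not given here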
[18] = system: Lefty1; experiment: Lefty1 protein binding to printed compounds – biochemical, small-molecule microarray, 635/667 nm fluorescence, primary screen (AID 1139); settings: fluorescence 635/667, higher = more signal
[19] = system: wheat germ agglutinin (Triticum aestivum), Alexa647-labelled; experiment: Alexa647-WGA lectin binding to printed small molecules – biochemical, small-molecule microarray, 635/667 nm fluorescence, artefact control for SMM control-protein annotation, profiling panel (AID 1140); settings: WGA-A647 binding, 635 nm fluorescence, higher = more signal;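 further: score merges 667 nm feature emission with signal to noise over triplicate slides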
[20] = molecular target: Luciferin 4-monooxygenase (Photinus pyralis) (UniProt P08659); experiment: inhibition of purified Photinus pyralis luciferase – biochemical, luminescence, purified enzyme, 2006 set, primary screen (AID 1141); settings: purified firefly luciferase, SteadyGlo luminescence, 30 min; higher = more signal, called active from +8 up or from −8 down;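 further: cell-free assay with purified firefly luciferase at 100 ng per well in PBS; test concentration not given here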
Chain of Luciferin 4-monooxygenase (Photinus pyralis) (P08659 whole entry, looked up): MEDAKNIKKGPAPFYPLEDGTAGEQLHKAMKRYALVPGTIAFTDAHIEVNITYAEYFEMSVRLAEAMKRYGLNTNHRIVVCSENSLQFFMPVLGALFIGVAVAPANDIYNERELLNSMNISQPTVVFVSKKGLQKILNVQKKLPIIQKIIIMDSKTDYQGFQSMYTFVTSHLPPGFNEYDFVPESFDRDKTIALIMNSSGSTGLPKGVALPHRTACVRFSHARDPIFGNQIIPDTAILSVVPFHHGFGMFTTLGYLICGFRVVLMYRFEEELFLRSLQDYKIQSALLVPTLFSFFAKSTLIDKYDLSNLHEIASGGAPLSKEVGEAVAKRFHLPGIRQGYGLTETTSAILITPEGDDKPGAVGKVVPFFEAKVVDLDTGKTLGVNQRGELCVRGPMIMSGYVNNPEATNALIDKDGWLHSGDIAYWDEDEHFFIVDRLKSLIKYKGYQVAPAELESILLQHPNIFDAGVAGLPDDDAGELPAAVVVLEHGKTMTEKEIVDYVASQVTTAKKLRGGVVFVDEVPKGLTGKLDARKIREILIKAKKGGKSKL

Row | SMILES | composite z-score [1] | composite Z-score [2] | composite z-score [3] | composite z-score [4] | composite z-score [5] | composite z-score [6] | composite z-score [7] | composite z-score [8] | composite z-score [9] | composite z-score [10] | composite z-score [11] | composite z-score [12] | composite z-score [13] | composite z-score [14] | composite z-score [15] | composite z-score [16] | z-score [17] | composite z-score [18] | composite z-score [19] | z-score [20]
1 | CC(C)[C@@H](OCc1ccccc1)[C@H](C)C=NO[C@H](C)c1cn([C@@H]2COC[C@H]2O)nn1 | 0.378 | -0.0641 (inactive) | 0.307 | -0.156 | -0.133 | 0.811 | 0.388 | 1.3 | 0.0507 | 0.584 | 0.0202 | 0.693 | 0.279 | 0.0524 | 0.229 | 0.422 | -0.245 | 0.957 | -0.0886 | 1.06 (inactive)
2 | CC(C)=CCCC(C)=CCON=C1[C@H]2CCn3c(=O)n(-c4ccccc4)c(=O)n3[C@H]2[C@H](O)[C@@H]2O[C@H]12 | 0.271 | 0.0213 (inactive) | 0.185 | -0.14 | 0.464 | 1.18 | 0.353 | 1.22 | 1.02 | 0.763 | 0.645 | 1.14 | 0.274 | 0.712 | 1.19 | 0.765 | 0.334 | 0.808 | 0.505 | -0.416 (inactive)
3 | CCOC(=O)[C@H](CC(C)C)NC(=O)CCC1CC(OC(=O)NCc2ccc3c(c2)OCO3)CC2(CCCC(COC(=O)NCCC(C)C)O2)O1 (stereo not given in full) | 0.42 | 0.231 (inactive) | -0.0555 | -0.112 | 0.515 | 0.298 | 0.0199 | -0.557 | -0.085 | -0.746 | 0.348 | -0.438 | 0.0454 | -0.27 | -0.14 | 0.279 | 0.471 | 0.172 | 0.182 | 0.537 (inactive)
4 | CC(=O)OC[C@H]1O[C@H](CCON=C(C)C)C=C[C@@H]1OC(C)=O | 0.123 | -0.0706 (inactive) | -0.0362 | -0.0651 | -0.177 | -0.308 | -0.0375 | -0.406 | 0.445 | 0.186 | 1.56 | -0.33 | 0.115 | 0.0586 | 0.521 | 0.247 | 0.0315 | 0.377 | -0.178 | 0.654 (inactive)
5 | C[C@H]1C=CCC(=O)OC[C@H](C)C(=O)N2CCC[C@H]2C(=O)OC1 | -0.68 | 0.472 (inactive) | -0.161 | -0.115 | -0.656 | -0.802 | 0.374 | -0.374 | 1.62 | -0.35 | -0.637 | -1.44 | -0.943 | -1.09 | 1.43 | 2.01 | -0.823 | 1.61 | -1.18 | 1.32 (inactive)
6 | C=CC[C@@H]1C=C[C@H](ON=C(C)CCN2CCCCc3nc(C)c(C)cc32)[C@@H](CO)O1 | 0.0868 | 0.325 (inactive) | -0.0304 | -0.14 | 0.226 | 0.588 | 0.155 | 0.972 | 1.47 | -0.223 | -0.833 | -0.0192 | 0.499 | 0.635 | 1.39 | 1.36 | 0.143 | 1.56 | 0.607 | 1.38 (inactive)

Source: PubChem BioAssay
